Results filed as inconclusive are left out. Active and inactive are the calls of the source. Unless noted, calls follow the shape of the dose curve; as a rule, active = well fitted curve in the direction sought with a large enough effect; inconclusive = small, poorly fitted or top-dose-only effect, or another doubt; inactive = no such curve, though single readings can be large; an effect the other way counts as inactive or inconclusive.
Columns and labels:
[1] = Cell Viability - BJ (AID 421; calls by dose curve;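 also: potency is read from the fitted curve at half-maximal effect; cells exposed to compound for 40 hours at 37 °C before readout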); conditions: BJ fibroblast viability, qHTS
How it was run: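 Luminescent ATP signal (CellTiter-Glo, 20 min at room temperature) served as the read-out of viable BJ cells after 40 hours of compound treatment. Responses were scaled between DMSO and 100 uM tamoxifen, and AC50 values were obtained by Hill modeling.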

[2] = Cell Viability - Jurkat (AID 426;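 active = dose-dependent loss of cell ATP signal giving a full or clear fitted curve, ranked by lower potency value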; also: potency is read from the fitted curve at half-maximal effect); conditions: qHTS
How it was run: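 Luminescent ATP read-out (CellTiter-Glo, 20 min at room temperature) after 40 hr compound exposure at 37 °C of Jurkat E6-1 cells, 5000/well. Decreased ATP taken as cytotoxicity; AC50 from standard Hill equation.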

[3] = Cell Viability - Hek293 (AID 427;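 active = compounds whose dose-response curve shows a full or clear partial loss of cell viability, called from curve shape rather than a numeric limit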;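 also: potency is read from the fitted curve at half-maximal effect; cells exposed to compound for 40 hours at 37 °C before reading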); conditions: qHTS
How it was run: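 Luminescent ATP read-out (CellTiter-Glo, 20 min RT) after 40 hr compound exposure at 37 °C in complete medium. Signal normalized to DMSO (basal) and 100 uM tamoxifen (100% inhibition); concentration-response fitted with the standard Hill equation to give AC50.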

[4] = Cell Viability - HepG2 (AID 433; calls by dose curve;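 also: potency is read from the fitted curve at half-maximal effect; potency for ATP loss meaning cytotoxicity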); conditions: qHTS
How it was run: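 In this qHTS format, a 40 h, 37 °C compound incubation of HepG2 cells in complete medium precedes a 20 min CellTiter-Glo step at room temperature. Tamoxifen and doxorubicin serve as positive controls; Hill-equation fits yield AC50.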

[5] = Cell Viability - MRC5 (AID 434; calls by dose curve;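 also: potency is read from the fitted curve at half-maximal effect; potency reflects cytotoxicity seen as loss of intracellular ATP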); conditions: MRC5 lung fibroblast viability, qHTS
How it was run: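 Decrease in intracellular ATP, quantified by luciferase light output, reflects compound toxicity toward MRC5 cells exposed for 40 hr in complete culture medium. Concentration-response curves, scaled between DMSO and 100 uM tamoxifen, gave AC50 values.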

[6] = Cell Viability - SK-N-SH (AID 435; calls by dose curve; also: potency is read from the fitted curve at half-maximal effect); conditions: SK-N-SH neuroblastoma cell viability qHTS
How it was run: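 Human neuroblastoma line, 40 h exposure at 37 °C, ATP quantified via luciferase luminescence; DMSO and 100 uM tamoxifen define 0 and 100% inhibition for AC50 fitting.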

[7] = Cell Viability - N2a (AID 540); conditions: N2a mouse neuroblastoma cell viability; at 92.2 µM (top of the series);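 also: plate controls were DMSO alone for no effect and tamoxifen control for full effect; nearly all actives have a fitted effect of over 45% in size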
How it was run: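 N2a mouse neuroblastoma, 1500 cells/well, 5 hr settle; compound 40 hr, 37 °C; CellTiter-Glo 20 min RT; luminescence; Hill-fit AC50.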

[8] = Cell Viability - NIH 3T3 (AID 541); conditions: NIH 3T3 cell viability, qHTS; activity change, negative = cytotoxicity: at 92.2 µM (top of the series);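 also: plate controls were DMSO alone for no effect and tamoxifen positive control for full effect; nearly all actives have a fitted effect of over 25% in size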
How it was run: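 qHTS format; 40 hr compound exposure, 37 °C; CellTiter-Glo luminescence (cellular ATP) read-out after 20 min at RT. Decrease in ATP = cytotoxicity; AC50 from standard Hill fit.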

[9] = Cell Viability - HUV-EC-C (AID 542); also: % is scaled to controls: 0 for no effect and ±100 for the full control effect; nearly all actives have a fitted effect of over 35% in size
How it was run: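 Luminescent ATP read-out (CellTiter-Glo, 20 min room temperature) after 40 hr compound treatment of HUV-EC-C cells at 37 °C. Concentration-response data fitted with the standard Hill equation to give AC50; tamoxifen and doxorubicin served as positive controls.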

[10] = Cell Viability - H-4-II-E (AID 543); also: % is scaled to controls: 0 for no effect and ±100 for the full control effect; nearly all actives have a fitted effect of over 35% in size
How it was run: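 qHTS, rat hepatoma H-4-II-E, 1500 cells/well; 40 hr compound exposure, 37 °C; CellTiter-Glo ATP luminescence after 20 min RT; AC50 by standard Hill fit.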

[11] = Cell Viability - SH-SY5Y (AID 544); conditions: SH-SY5Y neuroblastoma cell viability; viability change, negative = cytotoxic: at 92.2 µM (top of the series); also: nearly all actives have a fitted effect of over 55% in size
How it was run: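 SH-SY5Y, 1500 cells/well, 5 hr pre-incubation 37 °C; cpd 40 hr 37 °C; CellTiter-Glo 20 min RT; luminescence (ATP) read. qHTS concentration-response, Hill fit → AC50. Tamoxifen, doxorubicin as positive controls.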

[12] = Cell Viability - Renal Proximal Tubule (AID 545); conditions: renal proximal tubule cells viability; at 91.7 µM (top of the series), primary cells of rat origin unless noted; also: nearly all actives have a fitted effect of over 40% in size
How it was run: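 In this qHTS format, normal rat kidney-derived proximal tubule cells in complete culture medium receive compound titrations, then sit 40 hours at 37 °C before luciferase-based ATP quantitation; potency is reported as AC50 from concentration-response curves.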

[13] = Cell Viability - Mesenchymal (AID 546);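 also: cells exposed to compound for 40 hours before reading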
How it was run: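 In this qHTS cytotoxicity format, glomerulus-derived human mesenchymal kidney cells received compound for 40 hr, then luciferase-based ATP quantitation. Concentration-response data were fitted with the Hill equation.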

[14] = Cellular Toxicity (caspase-3) HepG2 (AID 654);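 also: cells exposed to compound for 16 hours before reading; 0% = DMSO alone and 100% = caspase signal from 100 µM tamoxifen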
How it was run: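 Luminescent Caspase-Glo 3/7 readout after 16 hr compound exposure of human hepatocellular carcinoma HepG2 cells at 37 °C; qHTS concentration-response, normalized DMSO = 0%, 100 uM tamoxifen = 100%; AC50 by standard Hill equation.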

[15] = Cellular Toxicity (caspase-3) Jurkat (AID 655); conditions: Jurkat caspase-3 activation, luminescence, DMSO = 0%, tamoxifen = 100%; at 92.2 µM (top of the series);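 also: cells exposed to compound for 16 h at 37 °C before reading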
How it was run: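 qHTS in human Jurkat T-cell leukemia line: 16 hr compound treatment at 37 °C, caspase-3/7 activity measured by Caspase-Glo luminescence. AC50 derived from Hill equation.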

[16] = Cellular Toxicity (caspase-3) HUV-EC-C (AID 656)
How it was run: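 Concentration-dependent caspase 3/7 induction was assessed in HUV-EC-C cells exposed for 16 hours. Data scaled between DMSO and tamoxifen (100 uM) controls.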

[17] = Cellular Toxicity (caspase-3) SHSY5Y (AID 657);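 also: cells exposed to compound for 16 hours at 37 °C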
How it was run: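 Readout: caspase-cleaved peptide-aminoluciferin substrate driving luciferase light in SH-SY5Y neuroblastoma cells after 16 h treatment. Response normalized to DMSO and 10 uM staurosporine controls.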

[18] = Cellular Toxicity (caspase-3) BJ (AID 658);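 also: 0% = DMSO basal and 100% = 10 µM staurosporine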
How it was run: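 Plated BJ cells (1000/well) rested 5 hr, received compound for 16 hr at 37 °C, then Caspase-Glo 3/7 reagent for 1 hr at room temperature before luminescence reading.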

[19] = Cellular Toxicity (caspase-3) MRC-5 (AID 659);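 also: 0% = DMSO basal and 100% = 10 µM staurosporine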
How it was run: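 Apoptosis readout in MRC-5 cells: luciferase light generated after caspase 3/7 cleaves a peptide-aminoluciferin substrate, measured post 16 hr compound incubation at 37 °C.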

[20] = Cellular Toxicity (caspase-3) Mesangial (AID 660);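 also: combined caspase 3 and 7 activity read by Caspase-Glo luminescence; cells exposed to compound for 16 h before the caspase read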
How it was run: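 Luminescent Caspase-Glo 3/7 readout (aminoluciferin substrate cleavage, 20 min RT) after 16 h compound exposure at 37 °C of normal human mesangial cells. Signal increase normalized between DMSO basal and 100 uM tamoxifen; Hill-equation AC50.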

[21] = Cellular Toxicity (caspase-3) SK-N-SH (AID 661);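 also: 0% = DMSO basal and 100% = 10 µM staurosporine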
How it was run: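 Luminescent Caspase-Glo 3/7 read-out after 16 hr compound exposure of SK-N-SH neuroblastoma cells at 37 °C. Signal increase normalized to DMSO (basal) and 10 uM staurosporine (100%); AC50 from Hill equation fits of qHTS concentration-response data.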

[22] = Cellular Toxicity (caspase-3) H-4-II-E (AID 663);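 also: cells exposed to compound for 16 hr before readout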
How it was run: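 Caspase 3/7 activation measured in H-4-II-E cells in complete culture medium after 16 hr treatment at 37 °C, using luciferase-coupled substrate readout; AC50 values come from Hill-equation fits of normalized concentration-response data.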

CCCCOC(=O)c1ccccc1C(=O)OCCCC
inactive: Potency [1] > 92 µM | Potency [2] > 92 µM | Potency [3] > 92 µM | Potency [4] > 92 µM | Potency [5] > 92 µM | Potency [6] > 92 µM | activity change, negative = cytotoxicity [7] -7.34% | activity change, negative = cytotoxicity [8] -3.85% | Potency [9] | Potency [10] | Potency [11] | activity change, negative = cytotoxicity [12] 1.09% [at 91.7 µM] | outcome [13] | outcome [14] | caspase-3 activation [15] -1.56% | outcome [16] | outcome [17] | outcome [18] | outcome [19] | outcome [20] | outcome [21] | outcome [22]
